Measurements as given in PubChem BioAssay (NCATS).
Inconclusive results are not listed. A call without a number means that no potency is given here. Unmarked numbers belong to inactive results. Active and inactive are the calls of the source. Calls come from the whole dose curve.
Potency is the fitted concentration of half-maximal effect.

Test: Primary qHTS for inhibitors of MERS-S pseudo-typed particle cell entry (AID 1479149); note: nearly all actives have a fitted effect of over 60% in size
Settings: MERS-S pseudotyped particle entry, luciferase; series mostly up to 57.1 µM; activity change, negative = inhibition: at the top concentration
For `CC(C)C1CCC(C(=O)N[C@H](Cc2ccccc2)C(=O)O)CC1` (some centres not stated), the “outcome” value was “inactive”.
For `CN(C)CCOC(C)(c1ccccc1)c1ccccn1` (configuration not stated), the “outcome” value was “inactive”.
In the case of `Cc1onc(-c2ccccc2Cl)c1C(=O)N[C@@H]1C(=O)N2[C@@H]1SC(C)(C)[C@@H]2C(=O)O`, the “outcome” value is reported as “inactive”.
With `CC(C(=O)O)c1cccc(C(=O)c2ccccc2)c1` (configuration not stated) the “outcome” value was “inactive”.
With `COC(=O)Nc1nc2ccc(C(=O)c3ccccc3)cc2[nH]1` the “outcome” value was “inactive”.
For `Cc1nc2n(c(=O)c1CCN1CCC(c3noc4cc(F)ccc34)CC1)CCC[C@H]2O`, the “activity change, negative = inhibition” value was 1.25% [at 26.4 µM].
In the case of `Cc1cc2c(s1)Nc1ccccc1N=C2N1CCN(C)CC1`, the “activity change, negative = inhibition” value is reported as -22.9%.
With `COc1ccccc1OCC(O)CN1CCN(CC(=O)Nc2c(C)cccc2C)CC1` (configuration not stated) the “outcome” value was “inactive”.
For `Cc1cn([C@H]2C[C@H](N=[N+]=[N-])[C@@H](CO)O2)c(=O)[nH]c1=O`, the “activity change, negative = inhibition” value was -84.4%.
With `OCCN1C[C@H](O)[C@@H](O)[C@H](O)[C@H]1CO` the “outcome” value was “inactive”.
In the case of `CC(c1cc2ccccc2s1)N(O)C(N)=O` (configuration not stated), the “outcome” value is reported as “inactive”.
In the case of `Cc1ccc(C(=O)c2cc(O)c(O)c([N+](=O)[O-])c2)cc1`, the “outcome” value is reported as “inactive”.
With `COc1ccc([C@@H]2Sc3ccccc3N(CCN(C)C)C(=O)[C@@H]2OC(C)=O)cc1` the “activity change, negative = inhibition” value was -1.66%.
With `CCCCS(=O)(=O)N[C@@H](Cc1ccc(OCCCCC2CCNCC2)cc1)C(=O)O` the “outcome” value was “inactive”.
With `CC1(C)S[C@@H]2[C@H](NC(=O)[C@H](N)c3ccccc3)C(=O)N2[C@H]1C(=O)O` the “outcome” value was “inactive”.
For `CC(N)C12CC3CC(CC(C3)C1)C2` (configuration not stated), the “activity change, negative = inhibition” value was -15.3%.
In the case of `O=C(c1ccccc1)c1ccc2n1CCC2C(=O)O` (configuration not stated), the “outcome” value is reported as “inactive”.
For `CCCCc1ncc(/C=C(\Cc2cccs2)C(=O)O)n1Cc1ccc(C(=O)O)cc1`, the “outcome” value was “inactive”.
In the case of `CN1CCC[C@@H]1Cc1c[nH]c2ccc(CCS(=O)(=O)c3ccccc3)cc12`, the “outcome” value is reported as “inactive”.
For `CC(C)NC[C@@H](O)COc1ccc(CC(N)=O)cc1`, the “outcome” value was “inactive”.
With `CC(=O)O[C@@]12CO[C@@H]1C[C@H](O)[C@@]1(C)C(=O)[C@H](O)C3=C(C)[C@@H](OC(=O)[C@H](O)[C@@H](NC(=O)OC(C)(C)C)c4ccccc4)C[C@@](O)([C@@H](OC(=O)c4ccccc4)[C@H]21)C3(C)C` the “outcome” value was “inactive”.
With `Cc1ccnc2c1NC(=O)c1cccnc1N2C1CC1` the “outcome” value was “inactive”.
With `Cc1ccccc1C(=O)Nc1ccc(C(=O)N2CCCC(O)c3cc(Cl)ccc32)c(C)c1` (configuration not stated) the “outcome” value was “inactive”.
With `CCOc1ccccc1OCCN[C@H](C)Cc1ccc(OC)c(S(N)(=O)=O)c1` the “activity change, negative = inhibition” value was -16.2%.
For `C=C(c1ccc(C(=O)O)cc1)c1cc2c(cc1C)C(C)(C)CCC2(C)C`, the “activity change, negative = inhibition” value was -25.7%.
For `CN1CCN(C2=Nc3cc(Cl)ccc3Nc3ccccc32)CC1`, the “activity change, negative = inhibition” value was -23.4%.
For `CN(C)CCc1c[nH]c2ccc(C[C@H]3COC(=O)N3)cc12`, the “outcome” value was “inactive”.
In the case of `CNS(=O)(=O)CCc1ccc2[nH]cc(C3CCN(C)CC3)c2c1`, the “outcome” value is reported as “inactive”.
In the case of `CCCCc1nc(Cl)c(CO)n1Cc1ccc(-c2ccccc2-c2nn[nH]n2)cc1`, the “outcome” value is reported as “inactive”.
For `CCOC(=O)[C@H](CCc1ccccc1)N[C@@H](C)C(=O)N1Cc2cc(OC)c(OC)cc2C[C@H]1C(=O)O`, the “activity change, negative = inhibition” value was -1.66%.
For `O=C1CCc2ccc(OCCCCN3CCN(c4cccc(Cl)c4Cl)CC3)cc2N1`, the Potency was 11.2 µM (active).
For `CCC(=O)O[C@H]1[C@H](O[C@@H]2[C@@H](C)[C@H](O[C@H]3C[C@@](C)(OC)[C@@H](O)[C@H](C)O3)[C@@H](C)C(=O)O[C@H](CC)[C@@](C)(O)[C@H](O)[C@@H](C)C(=O)[C@H](C)C[C@@]2(C)O)O[C@H](C)C[C@@H]1N(C)C`, the “outcome” value was “inactive”.
In the case of `NC(=O)N1c2ccccc2CC(=O)c2ccccc21`, the “activity change, negative = inhibition” value is reported as -13.5%.
For `C[C@H]1O[C@H](O[C@H]2[C@H](O)[C@@H](O)[C@@H](O[C@H]3[C@H](O)[C@@H](O)[C@H](O)O[C@@H]3CO)O[C@@H]2CO)[C@H](O)[C@@H](O)[C@@H]1N[C@H]1C=C(CO)[C@@H](O)[C@H](O)[C@H]1O`, the “outcome” value was “inactive”.
In the case of `CCC1C(=O)OCC1Cc1cncn1C` (configuration not stated), the “outcome” value is reported as “inactive”.
For `Cc1ccsc1C(=CCCN1CCC[C@@H](C(=O)O)C1)c1sccc1C`, the “outcome” value was “inactive”.
With `COC(=O)CCc1ccc(OCC(O)CNC(C)C)cc1` (configuration not stated) the “outcome” value was “inactive”.
